Screening results as filed in PubChem BioAssay.
proKLK7 act = proKLK7 zymogen activators, primary screen, biochemical, fluorescence intensity; purified proKLK7, EDANS-DABCYL substrate fluorescence; 100% is mature enzyme control, 0% vehicle; hit rate 0.9% among 370,000; Kallikrein-7 (Homo sapiens), P49862; activation, % at 7 µM;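 active means activation above the mean of all tested compounds plus 3 SD, computed per campaign excluding outliers beyond control limits, cut at about 13% in these data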
ADAM17 inh = ADAM17 inhibitors, primary screen, biochemical, QFRET; Disintegrin and metalloproteinase domain-containing protein 17 (Homo sapiens), P78536; recombinant ADAM17, EDANS/DABCYL FRET peptide cleavage; inhibition, % at 6.95 µM; hit rate 0.83% among 370,000;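 active means inhibition above the mean of compounds lying between control limits plus 3 SD, set per campaign, cut at about 8.5% in these data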;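 further: 0% = DMSO-only wells as the low control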
V-ATPase pH = regulators of yeast V-ATPase proton pumping, primary screen, pHLuorin cytosolic pH fluorescence | response, % at 10 µM | AID 504577, 2011 | S. cerevisiae | hit rate 0.37% among 350,000; in the data active means response mostly above about 7.3%, no sharp cut-off; inactive means mostly below about 5.4%; further: actives read high
ADAM10 inh = human ADAM10 inhibitors, primary screen, biochemical, QFRET, HTS; inhibition, % at 7 µM; Disintegrin and metalloproteinase domain-containing protein 10 (Homo sapiens), O14672; hit rate 0.62% among 370,000; recombinant ADAM10, EDANS/DABCYL FRET peptide cleavage, 3 h;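 active means inhibition above a per-campaign cutoff equal to the mean of compounds falling between control-based bounds plus 3 SD, cut at about 20% in these data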;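 further: 0% = DMSO wells while the 100% control is not disclosed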
Target sequence (O14672 214-748 limits assumed): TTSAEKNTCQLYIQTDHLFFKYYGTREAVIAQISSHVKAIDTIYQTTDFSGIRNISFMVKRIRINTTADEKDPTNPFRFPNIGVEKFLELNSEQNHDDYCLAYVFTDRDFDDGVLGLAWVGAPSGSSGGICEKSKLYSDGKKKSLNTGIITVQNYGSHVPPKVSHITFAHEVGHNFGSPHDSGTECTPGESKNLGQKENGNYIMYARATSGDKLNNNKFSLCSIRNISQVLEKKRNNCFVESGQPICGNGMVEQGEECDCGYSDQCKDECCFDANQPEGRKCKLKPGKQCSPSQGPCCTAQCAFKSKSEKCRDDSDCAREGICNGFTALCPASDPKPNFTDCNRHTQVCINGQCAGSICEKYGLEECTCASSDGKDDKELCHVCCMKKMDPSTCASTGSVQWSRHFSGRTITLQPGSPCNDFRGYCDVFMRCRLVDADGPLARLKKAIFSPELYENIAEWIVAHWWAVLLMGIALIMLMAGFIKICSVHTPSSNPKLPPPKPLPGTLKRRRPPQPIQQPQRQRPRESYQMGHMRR
V-ATPase pH SP = yeast V-ATPase proton pumping modulators, confirmation, S. cerevisiae, pH-sensitive GFP, second cherry-pick; shares compounds with V-ATPase pH; response, % at 10 µM; hit rate 2% among 980; S. cerevisiae pHLuorin cytosolic pH, V-ATPase proton transport; in the data active means response above about 24%;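 further: plate controls were vehicle wells for no effect and positive control wells for full effect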
An asterisk follows results filed as active. A selection: hits, their analogues and other compounds. The true share with any hit is near 2.3%.

COc1ccc(CN2CCOCC2)cc1 was read as proKLK7 act -0.3, ADAM17 inh -2.3 and ADAM10 inh 0.4.
For COc1ccc(-c2c(Cc3ccccc3)nc(NC(=O)c3ccccc3)n2C)cc1 the results were proKLK7 act -0.5, ADAM17 inh 2.7 and ADAM10 inh -3.6.
For CCc1nc2ccc(C(=O)Nc3cc(-c4ccccc4)ccc3OC)cn2c1N(C)Cc1ccc(OC)cc1 the results were proKLK7 act -14.1, ADAM17 inh -1.5 and ADAM10 inh -7.0.
CC(Oc1cccc2cccnc12)C(=O)N/N=C/c1ccc2c(c1)OCO2 (stereo unspecified) was read as proKLK7 act 0.0, ADAM17 inh -3.2, V-ATPase pH 7.0*, ADAM10 inh -11.9 and V-ATPase pH SP 1.6.
For COc1ccccc1CNC(=O)C1CCN(c2ncnc3c2nc2n3CCCCC2)CC1 the results were proKLK7 act -0.1, ADAM17 inh -3.9, V-ATPase pH 11.7*, ADAM10 inh 8.5 and V-ATPase pH SP 0.0.
For COCCNC(=S)N(CCc1c(C)[nH]c2ccccc12)Cc1ccco1 the results were proKLK7 act -0.2, ADAM17 inh -2.9, V-ATPase pH 10.7*, ADAM10 inh 3.2 and V-ATPase pH SP -2.9.
For C=CCn1c2ccccc2n2nc(C)c(=O)nc12 the results were proKLK7 act 4.4, ADAM17 inh -57.3, V-ATPase pH -6.8 and ADAM10 inh -248.3.
Screening Cc1ccc(-c2nnc(-n3ncc(C#N)c3N)c3ccccc23)cc1C returned proKLK7 act -0.9, ADAM17 inh -2.8, V-ATPase pH 9.9*, ADAM10 inh -3.1 and V-ATPase pH SP -4.7.
`COn1c(SCc2cccc(Cl)c2)nc2ccccc2c1=O` gave proKLK7 act 0.2, ADAM17 inh -4.9, V-ATPase pH 15.1*, ADAM10 inh -5.6 and V-ATPase pH SP -0.9.
Screening CCc1nn2c(NCCCO)cc(C)nc2c1-c1ccc(F)cc1 returned proKLK7 act -0.7, ADAM17 inh -3.5, V-ATPase pH -1.2 and ADAM10 inh -10.7.
`COc1ccc(C2c3c(-c4ccccc4O)n[nH]c3C(=O)N2Cc2ccco2)cc1` (stereo unspecified) gave proKLK7 act -0.2, ADAM17 inh 7.7, V-ATPase pH -6.9 and ADAM10 inh 15.8.
Screening O=C(COC(=O)c1ccc(Sc2ncn[nH]2)c([N+](=O)[O-])c1)Nc1cccc(Cl)c1F returned proKLK7 act 0.1, ADAM17 inh 3.8 and ADAM10 inh 10.0.
For Cc1ccc(F)c(NC(=O)/C(C#N)=C(\O)c2ccc(C(C)(C)C)cc2)c1 the results were proKLK7 act 0.2, ADAM17 inh 1.6, V-ATPase pH 16.4*, ADAM10 inh 17.4 and V-ATPase pH SP 2.5.
Screening COc1ccc(-c2nn(C)c(=O)c3ccccc23)cc1NC(=O)Cn1nc(C)c2ccccc2c1=O returned proKLK7 act -0.3, ADAM17 inh -5.0, V-ATPase pH 9.9*, ADAM10 inh 2.3 and V-ATPase pH SP -0.5.
Cc1ccc(CNC(=O)c2nnc(CS(=O)(=O)c3ccccc3)o2)cc1 was read as proKLK7 act 0.1, ADAM17 inh 1.1, V-ATPase pH -0.6 and ADAM10 inh 6.0.
NS(=O)(=O)c1ccc(CCNC(=O)c2ccco2)cc1 was read as proKLK7 act 0.2, ADAM17 inh -5.5, V-ATPase pH 11.0*, ADAM10 inh 0.8 and V-ATPase pH SP -0.8.
`C[C@@H]1CCCCO[C@H](CN(C)C(=O)C2CCCCC2)[C@@H](C)CN([C@H](C)CO)C(=O)c2cc(NS(=O)(=O)c3cccs3)ccc2O1` gave proKLK7 act 0.3, ADAM17 inh -2.8 and ADAM10 inh -7.0.
Screening Cc1ccccc1NC(=O)N(CCc1nc2ccccc2[nH]1)Cc1ccccc1 returned proKLK7 act -0.1, ADAM17 inh -0.8, V-ATPase pH 11.5*, ADAM10 inh -0.2 and V-ATPase pH SP -0.5.
`Cc1ccc2c(c1)C(CS(=O)(=O)NCC(C)C)NC2` (stereo unspecified) gave proKLK7 act -0.7, ADAM17 inh 1.3 and ADAM10 inh -3.9.
`COC(=O)[C@]12C[C@H](CC(=O)N3CCN(C(=O)c4ccco4)CC3)C(=O)N(CCC3=CCCCC3)C1=C[C@H](COCc1ccccc1)O[C@@H]2C` gave proKLK7 act 1.3, ADAM17 inh 0.7 and ADAM10 inh 5.8.
Nc1ncnc(N)c1NC(=O)c1ccccc1 was read as proKLK7 act 0.6, ADAM17 inh 0.9 and ADAM10 inh -3.1.
Screening COCCn1c(=N)c(C(=O)NCCc2ccccc2)cc2c(=O)n3cccc(C)c3nc21 returned proKLK7 act 0.2, ADAM17 inh inactive, V-ATPase pH -1.3 and ADAM10 inh inactive.
`Cc1ccc(C2CC2c2n[nH]c(=S)n2-c2ccc(C)cc2)cc1` (stereo unspecified) gave proKLK7 act -0.2, ADAM17 inh 0.7, V-ATPase pH -4.9 and ADAM10 inh 13.5.
`C#CCCC(=O)Nc1sc2c(c1-c1nc3ccccc3s1)CCN(C(C)C)C2` gave ADAM17 inh -110.0 and ADAM10 inh -341.0.
For C=CCN1C(=O)[C@]2(OCCC=C[C@H]2C)c2cc(OC)ccc21 the results were proKLK7 act -0.2, ADAM17 inh -3.2 and ADAM10 inh -18.3.
Screening Cn1cccc1C(=O)OCC(=O)N1CCN(c2ccccc2)CC1 returned proKLK7 act -0.4, ADAM17 inh -8.3, V-ATPase pH 9.8*, ADAM10 inh -14.7 and V-ATPase pH SP 2.7.
`N#CCS(=O)(=O)c1cccc[n+]1[O-]` gave proKLK7 act -0.2, ADAM17 inh -0.4 and ADAM10 inh 5.1.
`COc1cc(C)c(C2NC(=O)c3ccccc3N2)cc1C` (stereo unspecified) gave proKLK7 act 4.5, ADAM17 inh -94.3, V-ATPase pH 4.2 and ADAM10 inh -358.4.
For CCCNC(=O)CCCN1C(=O)c2ccccc2Sc2ncccc21 the results were proKLK7 act -0.5, ADAM17 inh 3.6, V-ATPase pH 9.0*, ADAM10 inh -1.0 and V-ATPase pH SP 4.8.
Screening COc1cc(CC(=O)OCC(=O)NC2CCCC2)cc(OC)c1OC returned proKLK7 act -0.2, ADAM17 inh -2.7, V-ATPase pH 12.2*, ADAM10 inh -14.6 and V-ATPase pH SP -0.8.
`CCCCCn1nnnc1C1(C)CSCC(=O)N1Cc1ccco1` (stereo unspecified) gave proKLK7 act -0.3, ADAM17 inh -2.6 and ADAM10 inh 4.0.
Screening Cc1ccc(-n2c(SCC(=O)N/N=C/c3c(C)nn(-c4ccccc4)c3C)nc3ccccc3c2=O)cc1 returned proKLK7 act 0.3, ADAM17 inh 4.4, V-ATPase pH -0.9 and ADAM10 inh 14.9.
For C=CCNc1ccc2c(c1)OC[C@H](Cc1ccccc1)NS2(=O)=O the results were proKLK7 act 0.3, ADAM17 inh -0.9 and ADAM10 inh -4.5.
